The values that follow come from PubChem BioAssay (Tox21).

Unmarked numbers belong to inactive results. Results filed as inconclusive are left out. Active and inactive are the calls of the source. Unless noted, the call rests on the fitted dose curve; in most records, active means well fitted curve in the direction sought with a large enough effect in the repeat runs; inconclusive means weak or mixed curves; inactive means no such curve, though single readings can be large; an effect the other way counts as inactive or inconclusive.

A short description of experiment [1]: qHTS assay for small molecule agonists of the p53 signaling pathway (AID 651631; calls by dose curve; further: nearly all actives have a fitted effect of over 15% in size; further: potency means the concentration at half of the fitted maximal effect). The method in brief: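 Beta-lactamase reporter activity under p53 response elements was quantified in HCT-116 cells by FRET fluorescence, following 16 h incubation with test compounds at 37 °C and 2 h substrate development at room temperature.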
For orientation: In qHTS, concentration-response curves come from the screen itself.

Experiment [2] in a line: qHTS assay for small molecules that induce genotoxicity in human embryonic kidney cells expressing luciferase-tagged ATAD5 (AID 651632). Further: nearly all actives have a fitted effect of over 15% in size. The method in brief: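 Increased luciferase signal from ATAD5-tagged reporter cells indicates DNA-damage-driven ATAD5 induction. HEK293T cells are treated for 16 hr at 37C before detection with Amplite.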
Experiment [3] is described as follows: qHTS assay for small molecule agonists of the p53 signaling pathway - cell viability (AID 651633; calls by dose curve; further: nearly all actives have a fitted effect of over 30% in size; further: potency means the concentration at half of the fitted maximal effect). The method in brief:
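p53RE-bla cells were treated with compound for 16 hours at 37 C. Cytotoxicity was then measured as CellTiter-Glo luminescence after 30 min at room temperature.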

Experiment [4] can be described thus: qHTS assay for small molecule disruptors of the mitochondrial membrane potential - cell viability (AID 720634; calls by dose curve;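 further: human HepG2 liver cancer cells; nearly all actives have a fitted effect of over 20% in size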). The method in brief:
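After overnight attachment at 37 C, HepG2 cells received compound or DMSO vehicle for 1 hr. Viability is then taken from ATP-driven luminescence following a 30 min room-temperature CellTiter-Glo step.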

The nature of experiment [5]: qHTS assay to test for compound auto fluorescence at 590 nm (red) in HepG2 cells (AID 720674). In short, it runs like this:
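Fluorescence at 590 nm emission following 540 nm excitation was recorded from HepG2 wells one hour after compound transfer, with DMSO-only wells as vehicle and Rose Bengal sodium equivalency as the scale.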

The nature of experiment [6]: qHTS assay to test for compound auto fluorescence at 535 nm (green) in HepG2 cells (AID 720675).
The nature of experiment [7]: qHTS assay to test for compound auto fluorescence at 460 nm (blue) in HEK293 cells (AID 720678). In short, it runs like this:
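HEK293 cells (2,000 per well, medium with 10% dialyzed FBS) attached for 4-5 hr at 37C, then received compound and stood overnight at 37C, 5% CO2. Blue fluorescence was read at Ex/Em 405/460 nm and expressed relative to triamterene.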

Experiment [8] can be described thus: qHTS assay to test for compound auto fluorescence at 590 nm (red) in HEK293 cells (AID 720679). In short, it runs like this: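 HEK293 cells (2,000/well, medium with 10% dialyzed FBS) attached for 4-5 hr at 37C, received 23 nL compound and were incubated overnight at 37C, 5% CO2. Red fluorescence was then read at 540/590nm Ex/Em, referenced to Rose Bengal sodium.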

Experiment [9] is described as follows: qHTS assay to test for compound auto fluorescence at 535 nm (green) in HEK293 cells (AID 720680).
Experiment [10] in a line: qHTS assay to test for compound auto fluorescence at 460 nm (blue) in HEK293 cell free culture (AID 720681). The method in brief: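 Compounds were added to cell-free DMEM with 10% FBS and fluorescence read directly. The blue channel used 405 nm excitation and 460 nm emission, with triamterene as the reference fluorophore.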
A short description of experiment [11]: qHTS assay to test for compound auto fluorescence at 535 nm (green) in HEK293 cell free culture (AID 720682). The method in brief: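 Each library compound, or DMSO control, is added by pintool to medium alone, comprising DMEM and 10% FBS. Emission at 535 nm following 485 nm excitation is quantified against fluorescein.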
Experiment [12] can be described thus: qHTS assay to test for compound auto fluorescence at 590 nm (red) in HEK293 cell free culture (AID 720683). The method in brief: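 Cell-free wells of DMEM with 10% FBS received compound, and intrinsic fluorescence was read at excitation/emission 540/590 nm. Values expressed as equivalence to Rose Bengal sodium.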
Experiment [13] in a line: qHTS assay to test for compound auto fluorescence at 590 nm (red) in HepG2 cell free culture (AID 720684). In short, it runs like this: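 Compounds are added to culture medium (MEM, 10% FBS) lacking cells, then fluorescence is read at excitation 540 nm, emission 590 nm, with Rose Bengal sodium as the equivalency standard.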
Experiment [14] can be described thus: qHTS assay to test for compound auto fluorescence at 460 nm (blue) in HepG2 cell free culture (AID 720685). In short, it runs like this: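 Compound (23 nL) or DMSO pinned into cell-free MEM with 10% FBS; blue fluorescence read at 405/460 nm excitation/emission, expressed as auto-fluorescence equivalency to triamterene.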
Experiment [15] in a line: qHTS assay to test for compound auto fluorescence at 535 nm (green) in HepG2 cell free culture (AID 720686).
Experiment [16] can be described thus: qHTS assay to test for compound auto fluorescence at 460 nm (blue) in HepG2 cells (AID 720687). The method in brief:
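HepG2 cells in MEM with 10% FBS, attached overnight at 37 C, were exposed to compound or DMSO for 1 hr at 37 C, 5% CO2. Blue fluorescence was read at 405/460 nm, with triamterene as reference fluorophore.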

Experiment [17] has as its target Glucocorticoid receptor (Homo sapiens) (UniProt P04150). The experiment is described as follows: qHTS assay to identify small molecule agonists of the glucocorticoid receptor (GR) signaling pathway (AID 720691; active means well fitted activation curve with a large enough effect in the signal ratio in the repeat runs, not every such curve was filed as active; the % refers to the signal ratio). Conditions: GR-bla HeLa, beta-lactamase reporter ratio, 18 h; activation: at 62.4 µM (top of the series) unless noted. In short, it runs like this:
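Agonist mode in a HeLa line carrying a GRE-controlled beta-lactamase reporter. Compounds act for 18 h at 37 C before a 2 h room-temperature FRET substrate step and fluorescence reading.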

Experiment [18] has the same target. The experiment is described as follows: qHTS assay to identify small molecule antagonists of the glucocorticoid receptor (GR) signaling pathway (AID 720692; active means well fitted inhibition curve with a large enough effect in the signal ratio in the repeat runs, not every such curve was filed as active; the % refers to the signal ratio; further: potency means the concentration at half of the fitted maximal effect). In short, it runs like this:
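Cells plated, rested 4 h at 37 C/5% CO2; compounds in DMSO pin-transferred; dexamethasone added to 5 nM final; 18 h at 37 C; B/G FRET substrate added, 2 h room temperature; fluorescence measured.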

Experiment [19] in a line: qHTS assay for small molecules that induce genotoxicity in human embryonic kidney cells expressing luciferase-tagged ATAD5 - cell viability (AID 651634; calls by dose curve; further: nearly all actives have a fitted effect of over 25% in size). The method in brief:
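Cytotoxicity counterscreen in HEK293T cells bearing an ATAD5-luciferase reporter: live-cell protease activity measured by CellTiter-Fluor fluorescence after 15.5 hr compound exposure.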

Experiment [20] in a line: qHTS assay for small molecule disruptors of the mitochondrial membrane potential (AID 720635). Further: potency means the concentration at half of the fitted maximal effect. The method in brief:
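HepG2 cells exposed to compound 1 hr at 37C, then Mito-MPS dye 30 min. Ratio read of aggregate (540/590 nm) versus monomer (490/535 nm) fluorescence.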
On the % scale 0 is the no-effect control and ±100 the full control effect.

Glucocorticoid receptor (Homo sapiens), sequence (P04150 whole entry, looked up): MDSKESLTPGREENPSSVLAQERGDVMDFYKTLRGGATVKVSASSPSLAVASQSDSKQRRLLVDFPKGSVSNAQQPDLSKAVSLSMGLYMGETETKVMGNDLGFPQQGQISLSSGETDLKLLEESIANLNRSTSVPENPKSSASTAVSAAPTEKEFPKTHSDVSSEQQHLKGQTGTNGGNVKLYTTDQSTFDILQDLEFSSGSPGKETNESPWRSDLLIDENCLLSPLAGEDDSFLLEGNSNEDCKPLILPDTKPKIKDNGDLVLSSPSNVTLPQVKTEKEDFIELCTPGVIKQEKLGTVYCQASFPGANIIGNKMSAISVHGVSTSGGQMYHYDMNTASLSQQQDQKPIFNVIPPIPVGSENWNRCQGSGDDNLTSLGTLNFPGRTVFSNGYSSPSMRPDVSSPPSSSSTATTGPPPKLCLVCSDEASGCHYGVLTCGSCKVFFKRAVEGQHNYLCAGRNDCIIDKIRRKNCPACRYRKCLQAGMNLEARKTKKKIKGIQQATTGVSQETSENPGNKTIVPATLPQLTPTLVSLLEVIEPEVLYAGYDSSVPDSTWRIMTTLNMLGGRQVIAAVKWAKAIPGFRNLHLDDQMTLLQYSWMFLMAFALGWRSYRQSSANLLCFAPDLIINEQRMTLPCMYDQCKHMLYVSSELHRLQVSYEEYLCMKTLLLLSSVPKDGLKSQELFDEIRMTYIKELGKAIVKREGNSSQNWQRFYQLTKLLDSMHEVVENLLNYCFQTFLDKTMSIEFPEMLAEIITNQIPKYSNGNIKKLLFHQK

In the case of `O=C(Nc1ccc(S(=O)(=O)N2CCOCC2)cc1)c1cc(Cl)ccc1NS(=O)(=O)c1ccc(Cl)s1`, the Potency in [1] was 26.6 µM (active); in experiment [3], 9.44 µM (active); in experiment [18], 26.8 µM (active). Further, the Potency result in [2], in experiment [4], in [5], in experiment [6], in experiment [8] and in [12] was “inactive” throughout. Moreover, the Potency result in experiment [13], in experiment [15] and in [17] was “inactive” throughout. For the same compound, the outcome in experiment [7], in [9], in [10], in [11], in [14] and in experiment [16] was inactive.

On to `CNCCCN1c2ccccc2CCc2ccccc21`, for which the Potency entry in [1], in [2], in [3] and in experiment [4] was “inactive” each time. The fluorescence, % of fluorescein control in experiment [6] was 0.0155% [at 18.6 µM]; in [15], -0.0226% [at 18.6 µM]. The fluorescence, % of triamterene in [7] was 0.119% [at 18.6 µM]. Moreover, the fluorescence, % of fluorescent control in experiment [8] was 0.0732% [at 18.6 µM]; in experiment [10], 0.0048% [at 18.6 µM]; in [12], 0.0052% [at 18.6 µM]; in [14], 0.0158% [at 18.6 µM]; in experiment [16], 0.0417% [at 18.6 µM]. Moreover, in experiment [9], the fluorescence, % of fluorescein is -0.0036% [at 18.6 µM]. For the same compound, the activity change in [11] was 0.0761% [at 18.6 µM]. Besides, the fluorescence, % of Rose Bengal in [13] is 0.569% [at 18.6 µM].

With `C=C1[C@H]2CC[C@@H]3[C@H]2C(C)(C)CCC[C@]13C`, the Potency entry in experiment [1], in experiment [2], in [19], in experiment [4], in [5] and in [6] was “inactive” in each case. Also, the Potency result in experiment [12], in experiment [13], in [15], in experiment [17] and in experiment [18] was “inactive” throughout. In addition, the compound was called inactive in experiment [7], in [9], in [10], in experiment [11], in experiment [14] and in experiment [16].

With `COc1ccc(C(=O)c2ccc(OC)cc2O)c(O)c1`, the Potency was 19.5 µM (active) in [1] and 6.16 µM (active) in experiment [20]. For the same compound, the Potency entry in experiment [2], in experiment [19], in experiment [5], in experiment [6], in [8] and in [12] was “inactive” throughout. Besides, the Potency entry in experiment [13], in experiment [15] and in [17] was “inactive” throughout. Also, the call in experiment [7], in experiment [9], in [10], in experiment [11], in experiment [14] and in experiment [16] was inactive.

Regarding `CCCCc1nc2cccnc2n1Cc1ccc(-c2ccccc2-c2nnn[nH]2)cc1`, the Potency result in [1], in [2], in experiment [3], in [5], in experiment [6] and in [8] was “inactive” each time. The Potency entry in experiment [12], in experiment [13] and in [15] was “inactive” each time. The compound was called inactive in experiment [7], in experiment [9], in experiment [10], in [11] and in experiment [16].

Consider `COc1ccc(S(=O)(=O)N2C(=O)[C@@](c3ccccc3OC)(N3C[C@H](O)C[C@H]3C(=O)N(C)C)c3cc(Cl)ccc32)c(OC)c1`, for which the Potency result in experiment [1], in experiment [2], in experiment [3], in experiment [4], in experiment [20] and in experiment [5] was “inactive” throughout. In addition, the Potency result in experiment [6], in [8], in [13], in [15] and in [17] was “inactive” throughout. Moreover, the result in experiment [7], in experiment [9], in experiment [10], in experiment [11], in [14] and in experiment [16] was inactive.

Consider `O=S(c1cc(Cl)cc(Cl)c1O)c1cc(Cl)cc(Cl)c1O`, for which the Potency in [1] was 8.41 µM (active); in experiment [3], 3.35 µM (active). Besides, the Potency entry in experiment [2], in experiment [19], in [6], in [8], in experiment [13] and in experiment [15] was “inactive” throughout. The Potency result in experiment [17] was “inactive”. In addition, the compound was called inactive in experiment [7], in experiment [9], in experiment [10], in [11], in experiment [14] and in experiment [16].
